According to the OligoGym collection:

What follows are sequences tested against KRTAP5-8 (assay: pooled miR-30 sensor sort-seq; sequence = guide strand). Details: shRNA.

Compared with AGCAGCTAGAGCCACATCCCCC, ATGGGCACACAGCAGCTAGAGC is lower in sensor-assay potency score (higher = more potent): -1.72 for the first, -1.84 for the second.

With TGCAGGGCTTACAACAGCTGGA the sensor-assay potency score (higher = more potent) was -1.15.

What follows are sequences tested against KRTAP5-9 in the same assay as above. Details: shRNA.

Going from TTGCAGCAGTAGACGGGTGCAC to CACACAGGGACACAGCATCTGG, the sensor-assay potency score (higher = more potent) falls from -0.372 to -1.57.

First: AGCTAGAGCAGGAACAGGCTGG
Second: TAGACGGGTGCACAGCAGCTGG
The sensor-assay potency score (higher = more potent) of the first is higher: -1.04 for the first, -1.34 for the second.

First: TAGGGCTTGCAGCAGCTGCACT
Second: TAGAGCAGGAACAGGCTGGAAC
The sensor-assay potency score (higher = more potent) of the first is lower: -1.29 for the first, -1.08 for the second.

First: TGAGGATGAGCAGCAGGGCTTG
Second: TTGCCACAGCTAGAGCAGGAAC
The sensor-assay potency score (higher = more potent) of the first is lower: -1.74 for the first, -1.67 for the second.

First: AGTCACAGCCTCCACAGCTGGA
Second: TCACAGCCTCCACAGCTGGAGC
The sensor-assay potency score (higher = more potent) of the first is lower: -1.85 for the first, -1.62 for the second.

Going from TGAAGAGCAACAGCAGGGCTTG to TGGAACACAGCAGCACACGGGC, the sensor-assay potency score (higher = more potent) falls from -0.909 to -1.32.

Each sequence was assayed against KRTAP6-3 in the same assay as above. Details: shRNA.

Compared with TCTGTAGTAGCTGCCACACATG, TAGCCACAGCCACAGAAGGAGC is lower in sensor-assay potency score (higher = more potent): -1.43 for the first, -1.94 for the second.

Compared with ACAGCCATAGCCACAGTCCAGG, TGTAGTTTCTGTAGTAGCTGCC is higher in sensor-assay potency score (higher = more potent): -1.73 for the first, 0.749 for the second.

First: TAGTTTCTGTAGTAGCTGCCAC
Second: TCTGTAGCCACAGCCACAGAAG
The sensor-assay potency score (higher = more potent) of the first is higher: -0.443 for the first, -1.55 for the second.

Going from TTCTGTAGTAGCTGCCACACAT to ATTGTAGTTTCTGTAGTAGCTG, the sensor-assay potency score (higher = more potent) falls from -0.0154 to -0.231.

Compared with ATAGCCATGGCCACCATTGTAG, TTTCTGTAGTAGCTGCCACACA is higher in sensor-assay potency score (higher = more potent): -1.31 for the first, -1.22 for the second.

Compared with TTGTAGTTTCTGTAGTAGCTGC, TAGTAGCTGCCACACATGGTGT is lower in sensor-assay potency score (higher = more potent): -0.198 for the first, -1.17 for the second.

Each sequence was assayed against KRTAP8-1 in the same assay as above. Details: shRNA.

First: TAGCCGAAAGCCCCACAGCCGT
Second: TGCCCCAGTAGCATCCTGGGAA
The sensor-assay potency score (higher = more potent) of the first is lower: -1.72 for the first, -0.828 for the second.

First: TTGGAAAGCAGTGTCTCTGAGG
Second: TGTAGCCATAGCCGAAGCCATA
The sensor-assay potency score (higher = more potent) of the first is higher: -0.482 for the first, -1.87 for the second.

Going from AGCCGTTGTAGCCATAGCCGAA to TGCTGCCATAGCCACAGCCAAC, the sensor-assay potency score (higher = more potent) falls from -1.46 to -2.12.

Compared with ATCCTGGGAAGACAGCCCCGGG, TAGCATCCTGGGAAGACAGCCC is higher in sensor-assay potency score (higher = more potent): -1.89 for the first, -0.588 for the second.

Compared with TATATCCCAGCGGGTAGCCATA, TTGTAGCCATAGCCGAAGCCAT is higher in sensor-assay potency score (higher = more potent): -1.94 for the first, -1.41 for the second.

First: TAGGTGCTGCCATAGCCACAGC
Second: ACAGCCAACGCTATATCCCAGC
The sensor-assay potency score (higher = more potent) of the first is lower: -1.53 for the first, -1.47 for the second.
